The list is not random: actives were taken first. Their share in the collection is about 1.4%.
LYPLA2 inh: blocks human lysophospholipase 2, a PME1 counter-screen | O95372 | recombinant LYPLA2, FP-Rh probe fluorescence polarization | inhibition, % at 5.9 µM | 320,000 compounds, 0.38% hits | AID 2177;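 active = inhibition above the screen-wide mean plus 3 SD, limit set per campaign, cut at about 26% in these data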;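 note: 0% = LYPLA2 with DMSO and 100% = wells lacking LYPLA2 enzyme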
Target sequence (O95372 whole entry, looked up): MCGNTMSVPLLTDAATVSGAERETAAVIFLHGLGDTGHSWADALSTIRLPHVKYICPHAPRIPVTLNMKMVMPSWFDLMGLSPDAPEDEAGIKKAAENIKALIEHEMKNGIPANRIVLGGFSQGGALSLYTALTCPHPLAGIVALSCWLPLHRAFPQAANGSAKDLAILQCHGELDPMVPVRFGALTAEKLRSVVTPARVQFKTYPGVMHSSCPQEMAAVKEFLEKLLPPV
LYPLA1 inh: LYPLA1 (human) inhibition in PME1 counter-screen; recombinant LYPLA1, FP-Rh probe fluorescence polarization; inhibition, % at 5.9 µM; 320,000 compounds, 0.16% hits; AID 2174;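 active = inhibition above the mean of all tested compounds plus 3 SD, set per campaign, cut at about 14% in these data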;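 note: inhibitors block serine hydrolase probe labeling of LYPLA1 so polarization falls; 0% = enzyme with DMSO and 100% = wells lacking LYPLA1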
LANA-H2B inh: blocks KSHV LANA binding to histone H2A/H2B; cell-free LANA-H2A/H2B peptide, fluorescence polarization; 320,000 compounds, 0.6% hits; inhibition, % (no concentration beside the values); Q9QR71; in the data active = inhibition mostly above about 10%, no sharp cut-off; inactive = mostly below about 6.7%
ZTA counter: ZTA (EBV) inhibition in EBNA-1 counter-screen; P03206; ZTA-DNA binding, fluorescence polarization; inhibition, % at 11 µM; 320,000 compounds, 0.15% hits; AID 2234; in the data active = inhibition above about 33%
Target sequence (P03206 whole entry, looked up): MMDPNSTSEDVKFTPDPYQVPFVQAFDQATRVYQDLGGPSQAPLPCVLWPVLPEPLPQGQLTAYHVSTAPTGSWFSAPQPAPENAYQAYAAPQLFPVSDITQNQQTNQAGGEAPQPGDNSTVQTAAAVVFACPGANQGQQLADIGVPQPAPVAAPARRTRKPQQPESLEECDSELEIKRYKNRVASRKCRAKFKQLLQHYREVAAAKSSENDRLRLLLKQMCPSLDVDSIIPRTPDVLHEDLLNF
EBNA-1 inh: blocks EBNA-1 binding to DNA; inhibition, % at 14.8 µM; AID 1950; 300,000 compounds, 0.34% hits; EBNA-1 DNA binding, fluorescence polarization; in the data active = inhibition above about 28%
LYPLA2 confirm: LYPLA2 (human) inhibition, confirmation counter-screen. shares compounds with LYPLA2 inh. recombinant LYPLA2, FP-Rh probe fluorescence polarization. inhibition, % at 5.9 µM. 1,100 compounds, 72% hits. AID 2232;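 active = mean inhibition across replicates above the hit cutoff set in the primary screen, cut at about 26% in these data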;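 note: blocked labeling of the enzyme by serine hydrolase FP-Rh probe lowers polarization; 0% = enzyme with DMSO and 100% = wells lacking LYPLA2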
LYPLA2 gel ABPP: LYPLA2 (human) inhibition, late stage results; 150 compounds, 30% hits; AID 652029; inhibition, % at 20 µM; rhLYPLA2 in mouse brain proteome, gel ABPP FP-Rh; shares compounds with LYPLA2 inh;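 active = inhibition of LYPLA2 enzyme probe labeling above about 50%, limit read from the data; inactive = inhibition below that limit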;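 note: loss of FP-Rh probe labeling of the LYPLA2 gel band measured as band density; 0% = DMSO only control band and 100% = blank gel background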
The depositor's hits bear a star.

For CCOC(=O)NN1C(=O)c2ccccc2NC1c1ccccc1 (stereo unspecified) the results were LYPLA2 inh 2, LYPLA1 inh 0, LANA-H2B inh 2, ZTA counter 10 and EBNA-1 inh 4.
`Cc1cccnc1NC(=O)CNC(=O)c1cccs1` gave LYPLA2 inh 5, LYPLA1 inh 1, LANA-H2B inh 4, ZTA counter 13 and EBNA-1 inh 3.
`CCSc1nnc(NS(=O)(=O)c2ccc(OC)cc2)s1` gave LYPLA2 inh 8, LYPLA1 inh 3, LANA-H2B inh -1, ZTA counter -17 and EBNA-1 inh 9.
COc1ccccc1-c1cc(C(=O)NCCCN2CCOCC2)no1 was read as LYPLA2 inh 8, LYPLA1 inh 1, LANA-H2B inh 5, ZTA counter 9 and EBNA-1 inh 6.
CCCCCC1CC(CC(=O)Nc2ccc([N+](=O)[O-])cc2)C(=O)O1 (stereo unspecified) was read as LYPLA2 inh 36*, LYPLA1 inh 1, LANA-H2B inh 7, ZTA counter -3, EBNA-1 inh 4 and LYPLA2 confirm 31*.
Screening O=[N+]([O-])c1ccc(Cl)c(S(=O)(=O)/N=C(/c2ccccc2)N2CCOCC2)c1 returned LYPLA2 inh -4, LYPLA1 inh -3, LANA-H2B inh -5, ZTA counter -1 and EBNA-1 inh -3.
CC(=O)c1ccc(N2CCN(c3ccc(S(=O)(=O)NCCN(C)C)cc3[N+](=O)[O-])CC2)cc1 was read as LYPLA2 inh 28*, LYPLA1 inh 4, LANA-H2B inh -7, ZTA counter -3, EBNA-1 inh 6 and LYPLA2 confirm 31*.
Screening O=C(C[C@H]1C/C=C\C[C@@H](Cc2ccc(F)cc2)C(=O)O[C@H](c2ccccc2)CNC1=O)N[C@@H](CO)Cc1ccccc1 returned LANA-H2B inh 0.
`CCN(CC)C(=O)c1ccc(S(=O)(=O)N2CCC(c3nc4ccccc4s3)CC2)cc1` gave LYPLA2 inh 27*, LYPLA1 inh 6, LANA-H2B inh 2, ZTA counter 3, EBNA-1 inh 4 and LYPLA2 confirm 16.
Cc1ccc(-n2ncc3c2CCCC3NC(=O)CCCN2CCCC2=O)cc1C (stereo unspecified) was read as LYPLA2 inh -4, LYPLA1 inh 2, LANA-H2B inh -4, ZTA counter 3 and EBNA-1 inh 4.
For CCC(=O)Nc1cccc(C(=O)c2ccc(C)c(C)c2)c1 the results were LYPLA2 inh 3, LYPLA1 inh -2, ZTA counter -2 and EBNA-1 inh 5.
Screening CC(=O)c1ccc(N2CCN(c3ccc(S(=O)(=O)NCCCN(C)C)cc3[N+](=O)[O-])CC2)cc1 returned LYPLA2 inh 26*, LYPLA1 inh 10, LANA-H2B inh 0, ZTA counter -14, EBNA-1 inh -7 and LYPLA2 confirm 19.
Screening COc1ccc(CCNC(=O)COc2ccc(-c3ccccc3)cc2)cc1OC returned LYPLA2 inh 30*, LYPLA1 inh 0, LANA-H2B inh 4, ZTA counter -4, EBNA-1 inh 12 and LYPLA2 confirm 31*.
`O=C(Nc1ccc(S(=O)(=O)N2C[C@@H]3C[C@@H](C2)c2cccc(=O)n2C3)cc1)c1ccc(F)cc1` gave LYPLA2 inh 4, LYPLA1 inh 2, LANA-H2B inh -6 and ZTA counter -1.
CC(C)C(NC(=O)c1ccccc1)C(=O)N1CCN(C/C=C/c2ccccc2)CC1 (stereo unspecified) was read as LYPLA2 inh 3, LYPLA1 inh 1, LANA-H2B inh 1 and ZTA counter 7.
For CSc1nc(N)nc2c1ncn2CC(=O)N1CCN(c2ccccn2)CC1 the results were LANA-H2B inh 1.
`O=C(Nc1ccc(F)cc1)C(Sc1nc2ccccc2[nH]1)c1ccccc1` (stereo unspecified) gave LYPLA2 inh -16, LYPLA1 inh -7, LANA-H2B inh -3, ZTA counter 10 and EBNA-1 inh 2.
`COc1ccc(N2CCN(Cc3nc(-c4ccccc4)no3)CC2)cc1` gave LYPLA2 inh 26*, LYPLA1 inh 6, LANA-H2B inh 2, ZTA counter -6, EBNA-1 inh -1 and LYPLA2 confirm 16.
COc1ccc(N2CCN(C(=O)c3cc4c(s3)-c3ccccc3S(=O)(=O)C4)CC2)cc1 was read as LYPLA2 inh 89*, LYPLA1 inh 1, LANA-H2B inh -1, ZTA counter -7, EBNA-1 inh 6, LYPLA2 confirm 97* and LYPLA2 gel ABPP 100*.
For COc1cccc2c1OCC(CN1CCN(Cc3ccccc3)C(CCO)C1)=C2 (stereo unspecified) the results were LYPLA2 inh -5, LYPLA1 inh -3, LANA-H2B inh 4, ZTA counter 8 and EBNA-1 inh -6.
Screening Cc1ccc(C(=O)N2CCC(C(=O)Nc3cccc([N+](=O)[O-])c3)CC2)cc1 returned LYPLA2 inh 32*, LYPLA1 inh 6, LANA-H2B inh 2, ZTA counter -1, EBNA-1 inh 5 and LYPLA2 confirm 17.
`CO/N=C/c1ccc(N2CCN(C(=O)c3ccc(F)cc3)CC2)c([N+](=O)[O-])c1` gave LYPLA2 inh 48*, LYPLA1 inh 1, LANA-H2B inh -3, ZTA counter -10, EBNA-1 inh 2 and LYPLA2 confirm 50*.
`CCc1nnc(NS(=O)(=O)c2ccc(N/C=C(\C=O)c3nc4cc(Cl)ccc4o3)cc2)s1` gave LYPLA2 inh 29*, LYPLA1 inh 0, LANA-H2B inh 1, ZTA counter 7, EBNA-1 inh 15 and LYPLA2 confirm 43*.
COc1ccc(OCC(=O)Nc2ccc(NC(=O)c3ccccc3Cl)c(OC)c2)cc1 was read as LYPLA2 inh 36*, LYPLA1 inh -1, LANA-H2B inh 0, ZTA counter 12, EBNA-1 inh 9 and LYPLA2 confirm 34*.
`O=C1N=C(N2CCN(c3ccccc3)CC2)S/C1=C/c1cccs1` gave LYPLA2 inh 34*, LYPLA1 inh 3, LANA-H2B inh 0, ZTA counter 2, EBNA-1 inh 10 and LYPLA2 confirm 38*.
For COc1ccc(CCN2C(=O)CC(NNc3ccc([N+](=O)[O-])cc3)C2=O)cc1OC (stereo unspecified) the results were LYPLA2 inh 51*, LYPLA1 inh 1, LANA-H2B inh 1, ZTA counter -5, EBNA-1 inh -8, LYPLA2 confirm 54* and LYPLA2 gel ABPP 17.
Screening COc1ccc(N2CCN(c3ncnc4c3nnn4Cc3ccccc3Cl)CC2)cc1 returned LYPLA2 inh 35*, LYPLA1 inh 8, LANA-H2B inh 7, ZTA counter 4, EBNA-1 inh 4 and LYPLA2 confirm 40*.

Bioassay records as filed in PubChem.
